In PubChem BioAssay AID493240 (Broad Institute, 2011):
The whole screen tested about 1,300 compounds, of which about 270 (21%) were called active. The rule behind the calls is not given here. The list is a sample of the results. Potency and affinity values are given separately.

assay: cytotoxicity in parental SK-MEL-5 melanoma cells – cell-based, CellTiter-Glo, cherry-picked, set 3, orthogonal assay for MITF inhibitor project, dose response (AID 493240); conditions: SK-MEL-5 viability, ATP luminescence (CellTiter-Glo), 24 h; series mostly up to 35 µM; activity change, negative = viability loss: at the top concentration

| Structure (SMILES) | activity change, negative = viability loss |
| --- | --- |
| CCCC(=O)NC(c1ccc(OC)c(OC)c1)c1cc(Cl)c2cccnc2c1O (stereo not given) | -19.8% (inactive) |
| Cn1cc([N+](=O)[O-])c(C(=O)Nc2nc(-c3ccc(Cl)cc3)cs2)n1 | -38.5% (inactive) |
| O=C(Nc1nc(-c2ccccn2)cs1)c1ccc(F)c(S(=O)(=O)N2CCOCC2)c1 | -3.17% (inactive) |
| CC1CCCCC1NC(=O)/C(C#N)=C/C=C/c1ccccc1[N+](=O)[O-] (stereo not given) | -7.65% (inactive) |
| OCC1OC(n2cnc3c(NCc4ccco4)ncnc32)C(O)C1O (stereo not given) | 1.75% (inactive) |
| COc1cccc(/C=N/NC(=O)CN2CC(c3ccccc3)CC2=O)c1OC (stereo not given) | -15.3% (inactive) |
| CCN1CCc2c(sc(NC(=O)c3ccc(S(=O)(=O)N4CCCCCC4)cc3)c2C(=O)NC)C1 | -6.08% (inactive) |
| Cc1scc(C(=O)N/N=C/c2ccc([N+](=O)[O-])o2)c1C | -35% (inactive) |
| O=[N+]([O-])c1ccc(Sc2cc[n+]([O-])c3ccccc23)c([N+](=O)[O-])c1 | -17.9% (inactive) |
| Cc1ccc(SCCSc2ncccn2)cc1 | -15.8% (inactive) |
| O=C(O)C1CCN(C(=O)OCc2ccccc2)CC1 | 4.11% (inactive) |
| COc1cc(C2C(C#N)=C(N)Oc3cc(N(C)C)ccc32)cc2c1OCO2 (stereo not given) | -8.05% (inactive) |
| O=C(O)c1cc2ccccc2c(N=Nc2cccnc2)c1O | -18.6% (inactive) |
| Cc1cc(C)c2c(N)c3cccc(C)c3nc2n1 | -41.1% (inactive) |
| OCCNc1c2ccccc2nc2ccccc12 | -43.2% (inactive) |
| CC(=O)Nc1ccc(-c2nc3ccccc3o2)cc1 | -3.83% (inactive) |
| Cc1nn2c(N)c(-c3ccccc3)cnc2c1-c1ccccc1 | -3.35% (inactive) |
| COc1ccc(-c2nc(-c3ccncc3)no2)cc1OC | 1% (inactive) |
| C=Cc1ncc(OC)c2c1[nH]c1ccccc12 | -18.9% (inactive) |
| Cc1ccc(NC(=O)CN(C)C(=O)Cn2ncc(Cl)c(Cl)c2=O)cc1 | -6.4% (inactive) |
| O=C(/C=C/NNC(=O)c1ccccc1)c1ccc([N+](=O)[O-])cc1 | -16.6% (inactive) |
| COc1ccc(/C=C/c2cc(C(F)(F)F)on2)cc1 | -11.9% (inactive) |
| O=[N+]([O-])c1ccc(-n2nnnc2-c2ccccc2)c([N+](=O)[O-])c1 | -20.6% (inactive) |

| Structure (SMILES) | activity change, negative = viability loss |
| --- | --- |
| Cc1cc(C(=O)N/N=C/c2ccc([N+](=O)[O-])o2)c(C)o1 | -26.1% (inactive) |
| Cc1ccccc1OCC(=O)N/N=C/c1ccc([N+](=O)[O-])o1 | -32.6% (inactive) |
| CCN(CC)S(=O)(=O)c1cccc(C(=O)N/N=C/c2ccc([N+](=O)[O-])o2)c1 | -3.68% (inactive) |
| O=C(CNc1cccc([N+](=O)[O-])c1)N/N=C/c1ccc([N+](=O)[O-])o1 | -37.9% (inactive) |
| Cc1ccc(OCC(=O)N/N=C/c2ccc([N+](=O)[O-])o2)cc1 | -5.93% (inactive) |
| O=C(N/N=C/c1ccc([N+](=O)[O-])o1)c1cc2ccccc2o1 | -13.3% (inactive) |
| Cc1cc(C)cc(OCC(=O)N/N=C/c2ccc([N+](=O)[O-])o2)c1 | -22.6% (inactive) |
| O=C(CNc1ccc2ccccc2c1)N/N=C/c1ccc([N+](=O)[O-])o1 | -26.6% (inactive) |
| O=c1c2ccccc2cnn1CCOc1ccccc1 | -38.8% (inactive) |
| CC(C)c1nnc(NC(=O)CCC2CCCCC2)s1 | 6.44% (inactive) |
| c1cc(CSc2nnc(-c3ccc4c(c3)OCO4)o2)ccn1 | -27% (inactive) |
| COCCNC(=O)/C(C#N)=C/c1cccc(/C=C(\C#N)C(=O)NCCOC)c1 | -33.3% (inactive) |
| Cc1ccc(C2=NN(C(=O)CCl)C(c3cccs3)C2)o1 (stereo not given) | -37.2% (inactive) |
| Cc1ccc([N+](=O)[O-])cc1N1C(=O)CS/C1=N\NC(=O)c1cccnc1 | -3.24% (inactive) |
| CC(=O)COc1ccc2cc(-c3ccccc3)c(=O)oc2c1 | -2.9% (inactive) |
| O=[N+]([O-])c1ccccc1OCCOc1ccccc1[N+](=O)[O-] | -0.336% (inactive) |
| CCOC(=O)C1(Cc2ccccc2)CCCN(CCCn2cccn2)C1 (stereo not given) | 8.95% (inactive) |
| CN(Cc1ccccc1)C1=CC(=[N+]2CCCCC2)CC(C)(C)C1 | -35.9% (inactive) |
| O=C(NCCNc1ccccc1[N+](=O)[O-])c1cc(F)c(F)cc1Cl | -1.52% (inactive) |
| N#CC(C#N)=C1C=CC=CN1/C(=C\c1ccco1)C(=O)c1ccc(Br)cc1 | -43% (inactive) |
| CC(C)N1C(=O)S/C(=C\c2ccc(-c3ccc(Cl)c(C(=O)O)c3)o2)C1=O | -8.81% (inactive) |
| Cc1cn(CCC(=O)Nc2ccccc2N2CCOCC2)c2ccccc12 | 2.75% (inactive) |
| Fc1ccccc1-c1nc(-c2ccncc2)no1 | 0.869% (inactive) |

| Structure (SMILES) | activity change, negative = viability loss |
| --- | --- |
| Clc1cccc(-c2nc(-c3ccccn3)no2)c1 | -33.1% (inactive) |
| C/C(=N/NC(=O)C(O)(c1ccccc1)c1ccccc1)c1ccc([N+](=O)[O-])o1 | -18.4% (inactive) |
| O=C(Nc1ccc2nc3n(c(=O)c2c1)CCCC3)c1cc([N+](=O)[O-])ccc1F | -36.5% (inactive) |
| CCN(CC(=O)Nc1ccc2c(c1)OCCO2)C(=O)c1ccc([N+](=O)[O-])s1 | 0.045% (inactive) |
| O=C(c1ccc([N+](=O)[O-])s1)N1CCN(c2ccccn2)CC1 | -4.49% (inactive) |
| Cc1c(C#N)c(NC(=O)CCl)n(Cc2cccs2)c1C | -21.3% (inactive) |
| O=C(/C=C/c1ccc2c(c1)OCO2)N1CCCCC1 | -8.83% (inactive) |
| Cc1ccccc1NCc1nc2ccccc2n1C | -26.3% (inactive) |
| O=C(NCC1CCCO1)c1cc(-c2ccc(Cl)cc2Cl)on1 (stereo not given) | -0.7% (inactive) |
| Cc1ccc(C(=O)N/C(=C\c2ccc(-c3ccccc3[N+](=O)[O-])o2)C(=O)NCCN(C)C)cc1 | -11% (inactive) |
| O=C(NC(=S)NCc1ccccc1)c1ccccc1 | -7.22% (inactive) |
| CCOc1ccc2cc(C#N)c(SCC(=O)OC)nc2c1 | -0.011% (inactive) |
| Cc1ccc2nc(-c3ccncc3)[nH]c2c1 | -7.63% (inactive) |
| Cn1nnnc1Sc1ncnc2scc(-c3cccc(F)c3)c12 | -1.07% (inactive) |
| CN(C)c1ccc(-n2cccc2/C=C/[N+](=O)[O-])cc1 | -40.2% (inactive) |
| Cc1ccc(/C=c2/sc3n(c2=O)CCCN=3)o1 | -1.78% (inactive) |
| Cc1ccc(C(=O)NC2=NCCS2)cc1Cl | -9.15% (inactive) |
| Nc1nnc(/C=C/c2ccccc2Cl)s1 | 3.2% (inactive) |
| CC1CCN(Cc2nc(-c3ccc(Cl)cc3)no2)CC1 | -6.13% (inactive) |
| CCOC(=O)N1CCC(NC(=O)C2CCCN(Cc3nc(-c4cccc(C)c4)oc3C)C2)CC1 (stereo not given) | -18.6% (inactive) |
| COc1cc(CN2CCC(C(=O)NCCC(C)C)CC2)ccc1OCc1ccccc1 | -4.88% (inactive) |
| CC(C)c1ccc(C(=O)Nc2cccnc2)cc1 | 3.56% (inactive) |
| Cc1cccc(NC(=O)c2cnn(-c3ccccc3)c2C)c1C | -9.37% (inactive) |

| Structure (SMILES) | activity change, negative = viability loss |
| --- | --- |
| CCOc1ccccc1NC(=O)C1C2CCC(O2)C1C(=O)O (stereo not given) | 11.8% (inactive) |
| N#Cc1c(NC(=O)CSc2ncn[nH]2)sc2c1CCCCC2 | -22.5% (inactive) |
| COC(=O)c1ccc(COc2ccc(C)cc2[N+](=O)[O-])o1 | -9.13% (inactive) |
| Cc1ccc(NC(=O)c2cc(N3C(=O)C=CC3=O)ccc2N2CCOCC2)cc1Cl | -17.8% (inactive) |
| O=C(Nc1ccc(N2CCOCC2)cc1)c1cnsn1 | -19.4% (inactive) |
| CCOC(=O)c1ccc(NC(=O)c2ccnn2C)cc1 | -12.7% (inactive) |
| CCCOc1ccc(C(=O)Nc2ccc3c(c2)OCCO3)cc1 | -8.17% (inactive) |
| O=C(Nc1ccccc1N1CCOCC1)c1ccc([N+](=O)[O-])s1 | -22.3% (inactive) |
| Cc1ccc(NC(=O)c2ccc([N+](=O)[O-])o2)cc1S(=O)(=O)N1CCOCC1 | -28.5% (inactive) |
| CCOC(=O)c1ccc(NC(=O)CC2SCCNC2=O)cc1 (stereo not given) | -5.27% (inactive) |
| Cc1ccc(NC(=O)c2ccc(OCC3CCCO3)cc2)c(C)c1 (stereo not given) | 1.58% (inactive) |
| C=CCC(Nc1ccccc1)C12C=CC(O1)C(C(=O)OC)=C2C(=O)OC (stereo not given) | -37.9% (inactive) |
| Cc1ccc(N2C(=O)c3ccc(N)cc3C2=O)cc1C | -0.496% (inactive) |
| S=c1[nH]nc(-c2ccco2)n1/N=C/C(Cl)=C/c1ccccc1 | -1.61% (inactive) |
| CCCCC1C(=O)N(c2ccccc2)N(c2ccc(O)cc2)C1=O (stereo not given) | -9.02% (inactive) |
| CCOC(=O)CSc1nc2cc(OCC)ccc2cc1C#N | 6.5% (inactive) |
| Brc1ccc(-c2cn3cccnc3n2)cc1 | 4.33% (inactive) |
| O=C(NCc1ccco1)c1nc2c(nnn2Cc2ccccc2Cl)c(=O)[nH]1 | 9.37% (inactive) |
| CC(NC(=O)c1ccc([N+](=O)[O-])o1)C12CC3CC(CC(C3)C1)C2 (stereo not given) | -27.9% (inactive) |
| C=C1C(=O)O[C@@H]2[C@H]1[C@@H](OC(=O)/C(C)=C/C)C/C(C)=C\C(=O)/C=C(\C)[C@@H]2O | -35.8% (inactive) |
| CCN(CCO)c1ccc(N=Nc2cc(C)[nH]n2)cc1 | -2.53% (inactive) |
| CN(C)c1ccc(/C=C2\SC(=O)N(CCc3nnc(N)s3)C2=O)cc1 | -5.85% (inactive) |
| COc1ccc(-c2nc(-c3ccccc3OC)no2)cc1OC | 4.84% (inactive) |

| Structure (SMILES) | activity change, negative = viability loss |
| --- | --- |
| Cc1ccc(NC(=O)Cn2ncc(Cl)c(Cl)c2=O)cc1S(=O)(=O)N1CCCCC1 | -28.8% (inactive) |
| O=C1CN(C(=O)Cn2ncc(Cl)c(Cl)c2=O)c2ccccc2N1 | -29.3% (inactive) |
| CC(C)(C)C(=O)Cn1ncc(Cl)c(Cl)c1=O | -12.3% (inactive) |
| O=C(Cn1ncc(Cl)c(Cl)c1=O)NCC1CCCCC1 | -26.5% (inactive) |
| Cc1cc(Br)ccc1NC(=O)CNC(=O)Cn1ncc(Cl)c(Cl)c1=O | -30.1% (inactive) |
| O=C(Cn1ncc(Cl)c(Cl)c1=O)N1CCN(Cc2ccccc2)CC1 | -27.6% (inactive) |
| Cc1ccc(CC(=O)Nc2ccc(Cl)cn2)cc1 | 3.24% (inactive) |
| C1CCC(C(CC2CCCCN2)C2CCCCC2)CC1 (stereo not given) | -96.3% (inactive) |
| OCc1ccc(N=Nc2ccccc2)cc1 | -1.94% (inactive) |
| COc1cc(-c2nnc(-c3ccco3)o2)ccc1OCc1ccccc1 | -2.21% (inactive) |
| Cc1ccc2nc(C)cc(Nc3ccc([N+](=O)[O-])cc3)c2c1 | -39.3% (inactive) |
| CCOc1cccc(C(=O)NC2=NCCS2)c1 | 3.16% (inactive) |
| COc1ccc(C)cc1Nc1nc(N)c2cc(OC)c(OC)cc2n1 | -22.4% (inactive) |
| O=C(O)c1cc(N/N=C/C(Cl)=C/c2ccccc2)ccc1Cl | -4.24% (inactive) |
| Cc1ccc(C(=O)Nc2nc3ccc(Cl)cc3s2)o1 | 5.37% (inactive) |
| Cc1ccc(-c2n[nH]c(=O)c3ccccc23)cc1S(=O)(=O)NCC1CCCO1 (stereo not given) | -4.56% (inactive) |
| O=C(Nc1ccc2nn(-c3ccccc3)nc2c1)c1ccco1 | -6.18% (inactive) |
| CCOc1ccc(-c2nnc(-c3cccs3)o2)cc1OCC | 9.05% (inactive) |
| Cn1cc(C(=O)N/N=C/c2c(O)ccc3ccccc23)ccc1=O | -13.1% (inactive) |
| C/C(=N/Nc1nc(C)c(C)s1)c1cccc([N+](=O)[O-])c1 | -16.5% (inactive) |
| O=[N+]([O-])c1cc(Cl)cc(/C=N\Nc2ccccn2)c1O | -39.1% (inactive) |
| CCCOc1ccc(-c2c(=O)n(O)c3ccccc3[n+]2[O-])cc1 | -16.6% (inactive) |
| Cc1ccc2oc(=O)n(CCCOc3ccccc3)c2c1 | -2.76% (inactive) |
